B2AR arrestin – agonists driving beta-arrestin recruitment to human beta2-adrenergic receptor; P07550; beta-arrestin recruitment to beta2AR, cell-based reporter; Potency, µM (series often up to 46.1 µM), for inactives: at the top dose activation, most hits filed as activators; actives 0.02% (n = 330,000);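 also: potency is read from the fitted curve at half-maximal effect; 0% = DMSO controls and full agonism = EC100 isoproterenol or metaproterenol; nearly all actives have a fitted effect of over 65% in size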
D3 ag – agonists of human D3 dopamine receptor; D3R DiscoveRx beta-arrestin cells, luminescence, 90 min; max activation, %; actives 0.58% (n = 410,000); AID 652048; in the data active = max activation above about 30%; also: 0% is about no effect
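Agonist-mode cell screen: cells plated at 1500/well and incubated overnight at 37 °C, then exposed to library compounds for 90 min at 37 °C. Detection reagent was added for 30–60 min at room temperature, and luminescence was read.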
mIDH1 inhibitor – human IDH1 R132H inhibition; IDH1-R132H enzyme, NADPH consumption, diaphorase/resazurin fluorescence; actives 0.093% (n = 390,000); Potency, µM (doses to about 76.6 µM), without a hit: at the highest dose activity change, negative = inhibition, usual class: inhibitors; O75874; AID 602179; also: potency is read from the fitted curve at half-maximal effect; % is scaled to controls: 0 for no effect and ±100 for the full control effect; nearly all actives have a fitted effect of over 65% in size
Target sequence (O75874 whole entry R132H, stated change not applied): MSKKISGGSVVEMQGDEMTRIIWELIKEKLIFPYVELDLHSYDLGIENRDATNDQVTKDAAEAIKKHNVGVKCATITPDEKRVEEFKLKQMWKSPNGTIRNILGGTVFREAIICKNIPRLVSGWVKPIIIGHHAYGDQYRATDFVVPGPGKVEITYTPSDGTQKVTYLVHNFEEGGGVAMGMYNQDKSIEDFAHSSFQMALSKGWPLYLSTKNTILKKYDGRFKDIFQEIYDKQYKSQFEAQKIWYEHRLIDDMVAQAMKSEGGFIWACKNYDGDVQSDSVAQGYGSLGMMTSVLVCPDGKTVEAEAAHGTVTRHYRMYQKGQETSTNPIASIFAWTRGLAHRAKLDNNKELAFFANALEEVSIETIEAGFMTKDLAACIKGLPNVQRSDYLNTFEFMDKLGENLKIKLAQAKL
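IDH1-R132H (0.5 ug/mL) preincubated 30 min with compound, then NADPH (0.016 mM) and alpha-KG (2 mM) added; 80 min at RT, pH 7.5. Remaining NADPH coupled via diaphorase/resazurin to fluorescence (540/590 nm); concentration-response curves normalized to no-enzyme control.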
a7 integrin act – activators of alpha7 integrin expression for muscular dystrophy; actives 0.064% (n = 350,000); alpha7betagal myoblasts, beta-gal FDG fluorescence, 48 h; AID 624291; Potency, µM (highest dose often 38.3 µM), inactives show at the top dose activation, actives largely listed as activators;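 also: potency is read from the fitted curve at half-maximal effect; 100% = response of the positive control SU9516; nearly all actives have a fitted effect of over 60% in size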
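Alpha7betagal+/- myoblasts (passage 13) were plated 16-24 hr, then exposed to compounds (1:260 dilution of DMSO stock) for 48 hours at 37C. After MPER lysis, β-galactosidase reporter activity was read as FDG fluorescence (ex 480/em 540) after 30 minutes.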
DRD3 antagonist – antagonists of human D3 dopamine receptor | P35462 | D3R cells, DiscoveRx beta-arrestin luminescence, antagonist mode; active compounds read low | AID 652054 | actives 2.5% (n = 360,000) | max response, negative = inhibition, %; in the data active = max response below about -50%; inconclusive = no clear call, values can overlap the other calls; also: % is scaled to controls: 0 for no effect and ±100 for the full control effect
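Cells plated overnight at 1500 cells/well, then exposed to library compounds with dopamine controls for 90 minutes at 37 degrees C. DiscoveRx reagent added for 30–60 minutes at room temperature; luminescence read, quantitative HTS format.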
Numbers without * were called inactive; ? = inconclusive; . = no result shown; [ ] = dose if it differs, or a comment. A selection: hits, their analogues and other compounds. The true share with any hit is near 2.9%. Unless noted, calls follow the shape of the dose curve; as a rule, active = well fitted curve in the direction sought with a large enough effect; inconclusive = small, poorly fitted or top-dose-only effect, or another doubt; inactive = no such curve, though single readings can be large; an effect the other way counts as inactive or inconclusive.

SMILES	B2AR arrestin	D3 ag	mIDH1 inhibitor	a7 integrin act	DRD3 antagonist
COC(=O)CCc1ccc(OCC(O)CNC(C)C)cc1 (configuration not stated)	.	0.0	0.0%	.	-14.3
NC(=S)N/N=C/c1ccc(C23CC4CC(CC(C4)C2)C3)cc1	?	-27.7	-8.8%	15.0%	-88.8*
CCOC(=O)c1cccc(NC(=O)CN(C)S(=O)(=O)c2cnc[nH]2)c1	-0.1%	9.0	5.8%	-8.3%	0.1
Nn1c(-c2cccc(Br)c2)n[nH]c1=S	-0.5%	-14.5	1.7%	10.5%	-84.8*
O=C(CCNS(=O)(=O)c1ccc(Br)cc1)NCC(c1cccs1)N1CCOCC1 (configuration not stated)	.	-3.8	4.1%	13.6%	0.0
COc1cccc(OCCOc2ccccc2[N+](=O)[O-])c1	.	-7.1	3.7%	-12.8%	-22.9
Cc1nc(N2CCN(Cc3ccccc3)CC2)nc2c1C(=O)CC(C)C2 (configuration not stated)	-1.0%	-0.9	5.7%	-5.4%	-60.3*
Cc1ccc[n+](CC(=O)Nc2cc(C(F)(F)F)ccc2Cl)c1	-0.4%	-36.3	-1.7%	15.2%	-78.8*
CC12C=CC(=O)C=C1CCC1C3CCC(O)(C(=O)CO)C3(C)CC(O)C12F (configuration not stated)	.	7.7	2.7%	21.5%	31.2
Fc1ccc(Nc2cncc(-c3ccsc3)c2)cc1Cl	.	-13.5	.	.	-51.9*
COc1cc(C(=O)OC(COCCC(C)C)CN2CCOCC2)cc(OC)c1OC (configuration not stated)	.	2.7	.	.	.
CCCOc1cccc(-c2cc(C(=O)N/N=C/c3ccccn3)c3ccccc3n2)c1	-0.9%	-26.8	0.0%	-50.4%	?
CC(=O)Nc1ccc(-n2nnnc2SCC(=O)NCc2cccs2)cc1	0.2%	1.0	6.3%	-4.2%	2.7
Nc1c(NC/C=C\COc2cc(CN3CCCCC3)ccn2)c(=O)c1=O	.	-19.0	.	.	.
CSCCNC(=O)c1ccc(OC2CCN(CCc3ccccc3)CC2)cc1	-0.9%	-17.3	-1.1%	-39.7%	-78.6*
COc1ccc(-c2cnn3c4c(c(C)nc23)CCN4C(C)C)cc1OC	0.0%	40.8*	1.0%	19.4%	32.6
CC(=O)n1cc(N(C(=O)CCl)c2ccc(C)cc2)c2ccccc21	-0.7%	-10.9	6.3%	-61.2%	-67.0*
Cc1[nH]n(-c2cccc(Cl)c2)c(=O)c1-c1ccccc1	0.3%	-1.6	-3.4%	16.9%	-51.9*
CCc1ccc(NC(=O)CSc2nc(-c3cccc(OC)c3)nc3c2Cc2c(CO)cnc(C)c2O3)cc1	.	0.5	-11.7%	.	.
Cc1cc(=O)[nH]c(N=N/C(=N/Nc2ccc(O)cc2)c2ccccc2)n1	4.3%	2.4	5.2%	-31.9%	-101.5*
CCOC(=O)C1(Cc2ccccc2C)CCCN(C(=O)COC)C1 (configuration not stated)	0.1%	-0.3	2.7%	26.6%	-12.9
Cc1cc(C)c(O)c(CN(C)Cc2cc(Cl)cc(Cl)c2O)c1	.	41.5*	-7.7%	-29.3%	16.6
Clc1cccc(-c2ccc(CNCCCN3CCOCC3)o2)c1	-0.9%	-22.6	12.6%	-14.0%	-80.3*
O=C(NCCN1CCC(n2c(=O)[nH]c3ccccc32)CC1)c1ccc(C(F)(F)F)cc1C(F)(F)F	.	-15.5	.	.	-92.2*
C[C@H](CO)N1C[C@H](C)[C@@H](CN(C)Cc2ccncc2)Oc2ncc(Br)cc2C1=O	.	-17.2	9.1%	4.6%	-114.0*
CC(=O)N1C=Cc2c(c(C)c3c([nH]c4ccccc43)c2C)C1	0.3%	.	.	.	.
Cc1ccc(S(=O)(=O)N2CCC(C(=O)NCC3CC3)CC2)cc1	0.0%	5.5	-1.4%	5.6%	0.4
COC(=O)Cc1ccc(NC(=S)NNC(=O)C2CC2)cc1	-0.6%	-4.7	4.1%	3.9%	-15.6
Cc1ccc(C(NC(=O)C2CCN(CCCOc3ccccc3)CC2)c2ccccn2)cc1 (configuration not stated)	.	-12.2	.	.	-114.9*
O=C(N/N=C/c1cccc2cccnc12)c1ccccc1O	-0.6%	-15.0	10.4%	-51.8%	-53.2*
